AI-2 QS mod – modulators of Vibrio harveyi AI-2 quorum sensing system. Vibrio harveyi JMH597 AI-2 luminescence/OD600 ratio, 9 h; active compounds read low; strain lacks LuxN and CqsS sensors; 0 = neutral-control median. activity change, % at 7.5 µM. 0.4% of 300,000 active; in the data active = activity change below about -75%, passing the limit was not always enough;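 note: luminescence divided by OD600 gain over 9 h not by final OD600 alone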
CHT inh – human CHT choline transport inhibition | Q9GZV3 | CHT-expressing cells, membrane potential dye, choline response; active compounds read low | B-score at 10 µM | 0.86% of 310,000 active | AID 488975;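 active = B-score over 3 SD under the library average, and starting fluorescence ratio not unusually high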;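 note: choline stimulus applied at its EC90 after an EC20 pre-addition; B-score computed on integrated fluorescence ratio after choline addition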
Platelet DG rel – modulates dense granule release in human platelets; inhibition, %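 (compounds screened at 7.5 µM in platelet-rich plasma)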; AID 1663; human platelet-rich plasma, SFLLRN dense granule ATP release, luminescence; 0.22% of 300,000 active;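 active = mean replicate score, as percent of positive control, at or above 50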
VLA-4 inh – inhibition in a human VLA-4 binding assay; AID 2557; VLA-4 expressing cells, ligand binding flow cytometry; 0.2% of 330,000 active; inhibition, % (about 7 µM as worked out from the volumes in the protocol); in the data active = inhibition above about 50%
HIF activator – HIF pathway transcriptional activation; U2OS HRE-luciferase reporter, luminescence; normalized: DMSO 0%, desferrioxamine 100%; activation, % at 7.5 µM (by protocol); 0.32% of 300,000 active;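 active = mean activation of at least 10% of the iron chelator positive control signal, with at least half of replicates also reaching 10%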
CHT allo act – human CHT allosteric activation; Q9GZV3; CHT-expressing cells, membrane potential dye, choline EC20; active compounds read high; LV-AA mutant CHT in HEK293 cells; B-score at 10 µM; 0.49% of 310,000 active; AID 488977;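 active = initial fluorescence not abnormally high and integrated response B-score, plate-corrected, over 3 SD above library mean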
VLA-4 allo CP – confirmation of allosteric modulators of human VLA-4 integrin. 2% of 1,300 active. U937 cells, HUTS-21 LIBS mAb binding, flow cytometry; LDV ligand present at threefold Kd. shares compounds with VLA-4 inh. inhibition, % at 6.7 µM; in the data active = inhibition above about 40%;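 note: 0% = ligand without compound and 100% = no ligand background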
Starred values were filed as active, the others as inactive. Only some compounds are listed: those with a hit (about 2.2% of all), similar ones and a draw of the others.

CC1(C)CC(=O)C2=C(C1)Nc1ccccc1NC2c1ccc([N+](=O)[O-])cc1 (centres undefined) was read as AI-2 QS mod 11.4, CHT inh inactive, Platelet DG rel -0.8, VLA-4 inh 5.4, HIF activator 0.4 and CHT allo act inactive.
COc1cccc(C2CC(=O)Nc3cc(OC)c(OC)c(OC)c32)c1OC (centres undefined) was read as AI-2 QS mod 15.7, CHT inh inactive, Platelet DG rel 2.1, VLA-4 inh 2.1, HIF activator -0.6, CHT allo act inactive and VLA-4 allo CP -0.8.
`CN(C)c1ccc(/C=N/NC(=O)c2ccn(C)n2)cc1` gave CHT inh inactive, Platelet DG rel 0.7, VLA-4 inh 2.0, HIF activator 2.6 and CHT allo act inactive.
Cc1[nH]c2ccccc2c1/C=N/NC(=O)c1ccccc1 was read as AI-2 QS mod 18.8, CHT inh inactive, Platelet DG rel 3.5, VLA-4 inh 45.4, HIF activator 1.4, CHT allo act inactive and VLA-4 allo CP -6.9.
CCCCCn1c(=O)[nH]c2cc(C(=O)NCCCN3CCC(C)CC3)ccc2c1=O was read as AI-2 QS mod 9.4, CHT inh inactive, Platelet DG rel -1.5, VLA-4 inh -3.5, HIF activator -0.7 and CHT allo act inactive.
For CCN1CCN(Cc2ccc(NC(=O)c3cc(NC(=O)N4CCNC4=O)cc(OC)c3)cc2C(F)(F)F)CC1 the results were AI-2 QS mod 12.7, CHT inh inactive, Platelet DG rel -1.1, VLA-4 inh 55.2*, HIF activator -0.3, CHT allo act inactive and VLA-4 allo CP -2.1.
Screening COc1ccc(-c2sc3cc4c(cc3c2-c2ccc(OCCN3CCCCC3)cc2)OCO4)cc1 returned VLA-4 allo CP 0.0.
`CC1CCN(C(=O)CSc2nnc(Cc3cc(=O)[nH]c(=O)[nH]3)n2-c2ccc(Cl)cc2)CC1` gave AI-2 QS mod 13.2, CHT inh inactive, Platelet DG rel 0.3, VLA-4 inh -59.4, HIF activator -0.4, CHT allo act inactive and VLA-4 allo CP 10.9.
For COc1ccc(N(CC(=O)Nc2cccc(OC)c2)S(=O)(=O)c2c(C)nn(C)c2C)cc1 the results were CHT inh inactive, VLA-4 inh 0.1, CHT allo act inactive and VLA-4 allo CP 6.3.
`CCOC(=O)C1CCN(C2CC(=O)N(c3ccc(OCC)cc3)C2=O)CC1` (centres undefined) gave AI-2 QS mod 39.0, CHT inh inactive, Platelet DG rel -3.2, VLA-4 inh -10.6, HIF activator -0.6, CHT allo act inactive and VLA-4 allo CP -5.8.
For Cc1ccc(C(=O)c2cc([N+](=O)[O-])ccc2N2CC(C)OC(C)C2)cc1 (centres undefined) the results were AI-2 QS mod 12.1, CHT inh inactive, Platelet DG rel 10.0, VLA-4 inh -2.1, HIF activator 0.2, CHT allo act inactive and VLA-4 allo CP -1.1.
For Cc1noc(C)c1CSc1ncnc2sc3c(c12)CCCCC3 the results were AI-2 QS mod 24.4, CHT inh inactive, Platelet DG rel -9.8, VLA-4 inh 41.7, HIF activator 0.0, CHT allo act inactive and VLA-4 allo CP 0.5.
For C=CCN(C(=O)CCC(=O)Nc1cc(C)on1)C(C(=O)NC(C)(C)CC)c1cccc(OC)c1OC (centres undefined) the results were AI-2 QS mod 25.1, CHT inh inactive, Platelet DG rel 3.3, VLA-4 inh 4.2, HIF activator 0.2 and CHT allo act inactive.
Screening CCC1CCCCN1S(=O)(=O)c1ccc(C(=O)Nc2nnc(C3=COCCO3)o2)cc1 (centres undefined) returned AI-2 QS mod 89.9, CHT inh inactive, Platelet DG rel -7.9, VLA-4 inh 7.5, HIF activator 0.0 and CHT allo act inactive.
`Cc1ccc(C)c(N2CCN(C(=O)c3ccc(Cl)c(NC4=NC5CS(=O)(=O)CC5S4)c3)CC2)c1` (centres undefined) gave AI-2 QS mod 11.9, CHT inh inactive, Platelet DG rel 9.1, VLA-4 inh -3.9, HIF activator -0.1, CHT allo act inactive and VLA-4 allo CP 0.0.
`CCOC(=O)c1c(NC(=O)COc2ncnc3sccc23)sc2c1CCC2` gave AI-2 QS mod 11.9, CHT inh inactive, Platelet DG rel 2.7, VLA-4 inh 70.0*, HIF activator -0.2, CHT allo act inactive and VLA-4 allo CP 8.4.
Cc1nnc(C)c2c(C)n(C(C)c3ccccc3)c(C)c12 (centres undefined) was read as AI-2 QS mod 14.0, CHT inh inactive, Platelet DG rel -1.1, VLA-4 inh -11.5, HIF activator -0.3 and CHT allo act inactive.
